# Only a selection was taken, and hits are over-represented in it overall.
# KDM5B inhibitor: KDM5B demethylase inhibition. Q9UGL1. KDM5B demethylase, FDH-coupled NADH fluorescence (FDH is formaldehyde dehydrogenase). Potency, µM (series often up to 57.7 µM), most hits filed as inhibitors. 220,000 compounds, 2.6% hits; active = well fitted inhibition curve with a large enough effect; note: 0% is about no effect; nearly all actives have a fitted effect of over 70% in size
#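 Measured: NADH fluorescence change, 30 min, RT. System: KDM5BΔAP 200 nM final, H3K4me3 peptide, α-KG, Fe(II), ascorbate, NAD⁺ plus FDH, pH 7.5 HEPES. Compounds: titrated, 10 min pre-incubation with enzyme.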
# Starred values were filed as active, the others as inactive; i = inactive. Potency is the fitted concentration of half-maximal effect.
SMILES,KDM5B inhibitor
COc1cc(C#N)ccc1OC(=O)CCNC(=O)c1ccc(C(C)(C)C)cc1,i
CC(=O)Nc1ccc(NC(=O)c2cccc3c2ccn3C)cc1,i
CC1(C)OC2OC(C(=O)Oc3ccc(Cl)cc3)C3OC(C)(C)OC3C2O1 (stereo not given),i
Cc1ccc(-c2nc(CSc3nnnn3CC(C)C)co2)c(C)c1,i
Cc1nc2nc(SCC(=O)c3ccc(F)cc3)[nH]c2cc1Br,i
O=Cc1cn[nH]c1-c1cccnc1,i
CCCCc1[nH]nc2c1C1(C(=O)Nc3ccc(Cl)cc31)C(C#N)=C(N)O2 (stereo not given),i
COC(=O)CNC(=O)c1nc(-c2ccc(F)cc2)c2cnccn12,40µM*
O=C(c1ccc[nH]c1=O)N1CCC(n2cc(-c3nc(-c4ccccc4)no3)nn2)CC1,i
CCn1cc(C(=O)N2CCC(C3CCN(C(=O)NC)CC3)C2)cn1 (stereo not given),i
Cc1nc2ccc(Cl)cc2cc1C(=O)NC(C)c1ccccc1 (stereo not given),i
CN(C(=O)c1ccc2nc(-c3ccc(F)cc3)cn2c1)C1CCOCC1,22µM*
COc1ccc(C(=O)N2CCN(Cc3ccc(=O)n(C)c3)CC2)cn1,i
CC(C)C(=O)NCCNC(=O)C1(c2ccccc2)CCC1,i
O=C(Nc1ccc2cc[nH]c2c1)C(=O)NC1CCCCC1,i
O=C(COc1ccc(NC(=O)C2CC2)cn1)NCc1ccccc1F,i
O=C(CCCc1cccs1)N1CCC2(CC1)[C@H](O)C[C@@H]2OCCO,i
CCCC(=O)N1CCN(c2ccc(NC(=O)C3(c4ccccc4)CCCC3)cc2)CC1,i
COc1ccc(CC(=O)N2CCc3nc(C4CC4)nc(-c4ccc(Cl)cc4)c3C2)cc1,i
O=C1CC2CCN(C(=O)c3ccc(F)cc3)CC2CCN1 (stereo not given),i
O=C(c1ccc(Cl)c(S(=O)(=O)N2CCOCC2)c1)N1CCOCC1,i
COCc1ccc2c(c1)c(OC(C)(C)C(=O)NCC[S+](C)(=O)[O-])nn2Cc1cccnc1,i
CCCOc1ccccc1Oc1ncccc1CNC(=O)Nc1ccc2c(c1)OCCCO2,i
CC(C(=O)NC1CCCC1)N1CCC(c2nc3ccccc3o2)CC1 (stereo not given),i
Cc1ccc(C(=O)NCC(=O)N2CCN(c3ccccn3)CC2)cc1,28µM*
SMILES,KDM5B inhibitor
Cc1ccc(C(=O)N2CCCC(c3nn[nH]n3)C2)cn1 (stereo not given),22µM*
Cn1ncc(N2CCOC(CCNc3cnc4ccccc4n3)C2)cc1=O (stereo not given),32µM*
CCC(NC(=O)C1CCCO1)C12CC3CC(CC(C3)C1)C2 (stereo not given),i
O=C1c2ccccc2C(=O)N1CCSc1ncc(C(F)(F)F)cc1Cl,i
COc1ccc(Cl)cc1-n1nnc(C(=O)Nc2ccc3c(c2)C(=O)OC3)c1C,i
Cc1noc(C)c1-c1cc2cc(CN(C)C)oc2c(-c2ccc([S+](C)(=O)[O-])cc2)n1,40µM*
Cc1cnc(NC(=O)CCNC(=O)c2ccsc2)s1,i
Cc1nc(-c2cccs2)c(CC(=O)NC(C)c2cccc3ccccc23)s1 (stereo not given),i
Cc1ccnc(N2CCC(O)(c3ccc(F)cc3)CC2)n1,28µM*
Cc1ccc(C(=O)NCCCN2CCCC2)cc1,i
CCCc1cc(C(=O)N[C@H]2COC[C@H]2Cc2cc(C)no2)cs1,i
COc1cc(/C=C/c2nc(C#N)c(N3CCCC3)o2)cc(OC)c1OC,i
C=C(C)CN1CCN(c2nc3c(c(=O)[nH]c(=O)n3C)n2Cc2ccccc2)CC1,i
N#Cc1ccc(N2CCC(C(=O)NCCc3cccs3)CC2)nc1,i
CCCN1CCC2(CCN([S+](=O)([O-])c3c(C)noc3C)CC2)Oc2ccccc21,i
CSCc1ccc(C(=O)Nc2ccccc2C(F)(F)F)cc1,i
CCCCNC(=O)c1cc(-c2ccc3c(c2)OCO3)on1,i
O=C(Nc1ccccc1F)N1CCN(c2ccc(Cl)cc2)CC1,i
Clc1ccc(Nc2ncc(-c3cccnc3)c3c2OCC3)cc1,32µM*
COc1cccc(CNC(=O)CCC2CCN(S(=O)(=O)c3ccccc3)CC2)c1,i
CN1C(=O)C2(CC(=O)Nc3c2sc(C(=O)O)c3-c2ccccc2)c2ccccc21 (stereo not given),i
Cc1ccc(N2CCN(C(=O)c3cc4n(n3)CC(c3ccc(Cl)cc3)OC4)CC2)cc1 (stereo not given),i
Clc1ccc(N/N=C/c2ccccc2)cc1Cl,i
O=C(NCCc1cnc[nH]1)c1ccc2nc(-c3ccc(F)cc3)cn2c1,32µM*
CCONC(=O)Cc1ccccc1C,i
SMILES,KDM5B inhibitor
O=C(CCc1nc2ccccc2s1)NCCc1cccc(F)c1,i
CC1CCCCN1CCCNC(=O)c1cc(C2CC2)nc2ccccc12 (stereo not given),i
COCCNc1nc2c(S(=O)(=O)c3cc(C)ccc3C)nnn2c2ccccc12,79µM*
COc1ccccc1C(=O)COC(=O)Cc1coc2cc3c(cc12)CCC3,i
Fc1ccccc1-c1noc(-c2nc(-c3cnccn3)no2)n1,i
CC(C)C[C@@H]1N[C@H](C(=O)O)Cc2cn(CC3CCC3)c3cccc1c23,32µM*
COc1ccccc1CN(Cc1ccco1)c1cnc(S(C)(=O)=O)nc1C(=O)Nc1ccccc1,i
CCOC(=O)C1CCN([C@H]2CS(=O)(=O)C[C@@H]2S(=O)(=O)c2ccccc2)CC1,i
COc1ccc(CCNC(=O)c2noc(-c3ccccc3F)n2)cc1OC,i
Nc1ccc2c(c1)C(=O)OC2,i
CC(C)c1nc2nccc(-c3cccs3)n2n1,25µM*
CC(C)Cc1ccc(C(C)(N)C(=O)O)cc1 (stereo not given),i
CCc1n[nH]c(CC2CCN(C(=O)C3(c4ccccc4)CC3)CC2)n1,i
CC(NC(=O)c1cccs1)C(=O)NCc1cccnc1 (stereo not given),i
COc1ccc(-c2noc(CC3CCN(C(=O)c4ccc5c(c4)OCO5)CC3)n2)cc1,i
O=C(C[C@@H]1CCNC[C@@H]1Cc1cc(-c2ccc(F)cc2)on1)Nc1ccccc1,i
COc1ccc(C(C)=O)cc1CSCc1ccc(C#N)cc1,i
O=C1CN(C(=O)c2cnc3ccccn3c2=O)CCN1Cc1ccc(F)cc1,28µM*
Cc1cn2c(=O)cc(COc3ccc(C(C)(C)C)cc3)nc2s1,i
c1ccc2c(NC34CC5CC(CC(C5)C3)C4)nc(N3CCCCC3)nc2c1,i
Cc1cccc(C(=O)c2c(C)c(CCC#N)n3ccccc23)c1,i
CN1CCOc2c(C(=O)NCc3cccnc3)cc(-c3ccccc3F)cc21,25µM*
NCC(c1ccc(F)cc1)c1c[nH]c2ccccc12 (stereo not given),i
